SARS PLP yeast: inhibitors of SARS-CoV papain-like protease in yeast. 330,000 compounds, 0.19% hits. Potency, µM (highest dose often 32.9 µM), inactives show top-dose activity, positive = growth rescue, most hits filed as activators. S. cerevisiae expressing SARS-CoV PLpro, growth rescue. AID 485353; also: 0% is about no effect; nearly all actives have a fitted effect of over 55% in size
NS1 inh: blocks influenza NS1 protein function; Potency, µM (highest dose often 46.1 µM), for the others: top-dose activity, positive = more growth; 270,000 compounds, 0.4% hits; AID 2326; also: actives are rising curves; nearly all actives have a fitted effect of over 50% in size
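A cell-based growth assay was used: compounds that relieve NS1-induced slow growth of budding yeast raise OD600. Assay medium was yeast nitrogen base with ammonium sulphate and -URA supplement, pH 6.0, with 2% galactose.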
Pf growth 96h: P. falciparum growth inhibition at 96 hour, primary screen for plastid delayed-death inhibitors. 320,000 compounds, 6.9% hits. Potency, µM (series often up to 28.7 µM), inactives show top-dose activity change, negative = inhibition, most hits filed as inhibitors. P. falciparum luciferase reporter growth, 96 h; active = well fitted inhibition curve with a large enough effect; inconclusive = small, poorly fitted or top-dose-only effect, or another doubt; inactive = no such curve, though single readings can be large or run the other way; also: % is scaled to controls: 0 for no effect and ±100 for the full control effect
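Parasite growth measured via integrated firefly luciferase reporter in P. falciparum. Infected erythrocytes at 2% hematocrit, 0.05% parasitemia final were treated 96 hours at 37 C under 5% CO2, and luminescence was read.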
RE007 growth inh: less growth of the S. pombe RE007 Vpr strain | S. pombe RE007 Vpr strain, BacTiter-Glo ATP luminescence, 24 h | Potency, µM (doses to about 92.2 µM), inactives show top-dose activity change, negative = less growth, most hits filed as inhibitors | 360,000 compounds, 0.21% hits; active = well fitted falling curve with a large enough effect; inconclusive = small, poorly fitted or top-dose-only effect; inactive = no such curve, though single readings can be large or run the other way; also: % is scaled to controls: 0 for no effect and ±100 for the full control effect; nearly all actives have a fitted effect of over 50% in size
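Fission yeast strain RE007, carrying one chromosomally integrated HIV-1 vpr copy, was seeded at OD 0.01 in PMG+AL medium with 23 nL pinned compound. After 24 h at 30 °C and 99% humidity, viability was read by BacTiter-Glo luminescence.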
Pf growth 48h: inhibits P. falciparum growth in the first generation, 48 h; P. falciparum luciferase growth in erythrocytes, 48 h; Potency, µM (highest dose often 28.7 µM), inactives show at the highest dose activity change, negative = inhibition, usual class: inhibitors; 310,000 compounds, 5.9% hits; AID 504832; active = well fitted inhibition curve with a large enough effect; inconclusive = small, poorly fitted or top-dose-only effect, or another doubt; inactive = no such curve, though single readings can be large or run the other way; also: % is scaled to controls: 0 for no effect and ±100 for the full control effect
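Cell-based growth assay: transgenic P. falciparum expressing firefly luciferase, cultured in red cells within RPMI 1640 containing 0.5% w/v Albumax, 24 mM bicarbonate and gentamycin. A drop in luciferase activity indicates inhibition.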
Starred values were filed as active, the others as inactive; ? = inconclusive; / = no result given; [ ] = dose if it differs, or a comment. This is a sample that favours compounds with a hit; in the whole collection about 9.5% have one here. Unless noted, calls follow the shape of the full dose curve. Potency is read from the fitted curve at half-maximal effect.

SMILES	SARS PLP yeast	NS1 inh	Pf growth 96h	RE007 growth inh	Pf growth 48h
C=CCn1c(SCC(=O)OCC)nc2cc(C(=O)NCc3ccco3)ccc2c1=O	5.9%	2.2%	7.38µM*	10.0%	/
CCOC(=O)C(C)n1nc(/C=C/c2ccc(OC)cc2)ccc1=O (configuration not stated)	-8.4%	/	9.28µM*	26.1%	?
CN(C)S(=O)(=O)c1cccc(NC(=O)COC(=O)CNC(=O)c2cccc([N+](=O)[O-])c2)c1	2.6%	0.8%	31.4%	14.8%	68.1%
Cc1c(Cl)c([N+](=O)[O-])nn1Cc1ccc(C(=O)N/N=C\c2cccc(Br)c2)o1	1.0%	7.7%	?	6.1%	9.28µM*
O=S(=O)(NCC(c1cccnc1)N1CCN(c2ccccc2F)CC1)c1cccs1 (configuration not stated)	-2.8%	-14.8%	?	-7.9%	13.1µM*
CN(C)c1ccc(C(=O)N2CCN(C(=O)C3CCCO3)CC2)cc1 (configuration not stated)	-2.2%	/	/	-14.4%	/
O=C(c1cccc(F)c1)N1CCN(C(=O)C2CC2)CC1	10.4%	7.1%	0.329µM*	-0.4%	-3.4%
CC(C)Cc1nnc(NC(=O)CN2C(=O)NC3(CC(C)CC(C)(C)C3)C2=O)s1 (configuration not stated)	0.9%	/	16.5µM*	-1.7%	?
O=C(NCCc1c[nH]c2ccccc12)c1cc(S(=O)(=O)N2CCCCC2)ccc1N1CCOCC1	6.6%	-29.8%	65.6%	8.2%	7.38µM*
Cc1ccc(-c2c(C#N)c(N)nc3c2CCCC3)o1	1.2%	/	?	1.8%	10.4µM*
COCCNC(=O)c1cccc(OC2CCN(Cc3ccc(OC(F)F)cc3)CC2)c1	2.0%	-5.1%	0.0%	-17.1%	-2.6%
COc1ccc(N(C(=O)c2snc(C(N)=O)c2N)C(C(=O)NC2CCCC2)c2cc(OC)ccc2OC)c(OC)c1 (configuration not stated)	1.2%	-0.9%	-9.7%	6.5%	1.85µM*
O=C(Nc1cccc(Cl)c1N1CCCCC1)c1ccc(N2CCOCC2)c([N+](=O)[O-])c1	-31.9%	9.1%	6.57µM*	5.3%	-16.1%
Cc1ccc(C)c(N=Nc2nc3ccccc3n2C)c1	-21.3%	-148.1%	0.465µM*	?	0.522µM*
COc1ccc(C(=O)Nc2nc3nccc(-c4ccccc4)n3n2)cc1	2.3%	-0.4%	?	4.3%	-18.0%
O=C(Nc1ccc(F)cc1)N(Cc1ccco1)Cc1cc2cc3c(cc2[nH]c1=O)OCO3	2.3%	5.9%	?	0.7%	10.4µM*
CCN(CC)CCOc1cc2c(nn1)Oc1ccccc1N2C	0.1%	?	3.29µM*	4.9%	13.1%
CCCNC(=O)C1(CC2CC(c3ccccc3)=NO2)CCN(C(=O)c2ccccc2)CC1 (configuration not stated)	-1.2%	/	?	-0.1%	11.7µM*
Cc1ccc(C(=O)NC(=S)Nc2cccc3c(C)cc(C)nc23)cc1	-2.4%	21.1%	11.7µM*	11.3%	?
NC(=O)C(=O)N/N=C/c1c2ccccc2cc2ccccc12	8.8%	4.9%	?	-6.6%	12.5%
COc1ccc(CC(NC(C)=O)C(=O)NC2CCN(S(=O)(=O)c3cccc4ccccc34)CC2)cc1OC (configuration not stated)	6.7%	1.6%	13.1µM*	-22.2%	/
Cn1c(=O)c2ncn(CC(=O)N/N=C/c3ccco3)c2n(C)c1=O	-6.7%	0.2%	5.86µM*	-3.7%	11.7%
CCOC(=O)C1(Cc2cccc(OC)c2)CCCN(C(=O)c2cc(C)oc2C)C1 (configuration not stated)	0.8%	-10.1%	14.7%	10.7%	?
O=c1cc(O)c2sc(Nc3ccc(F)c(Cl)c3)nc2[nH]1	-0.1%	/	3.7µM*	-6.0%	?
CC1(c2ccccc2)CC(C)(C)N(C(N)=O)c2ccccc21 (configuration not stated)	0.6%	4.5%	?	-8.4%	-16.8%
SMILES	SARS PLP yeast	NS1 inh	Pf growth 96h	RE007 growth inh	Pf growth 48h
O=C(Cc1cccs1)N1CCN(C(=O)C2CCCO2)CC1 (configuration not stated)	12.0%	3.0%	/	-20.8%	8.6%
Cc1cc(C)nc(NC(=NCCc2c[nH]c3ccccc23)NC(=O)c2ccco2)n1	5.3%	-13.6%	5.86µM*	-11.4%	6.57µM*
NS(=O)(=O)c1ccc(CCNS(=O)(=O)c2ccc(Cl)nc2)cc1	0.8%	-0.9%	-7.9%	3.7%	-11.1%
CCOc1cc2[nH]c(=S)n(Cc3ccc(C(=O)NCCN(CC)CC)cc3)c(=O)c2cc1OCC	-2.9%	-3.6%	-22.1%	-10.1%	2.62µM*
COC(=O)c1[nH]c2cc(OC)ccc2c1NC(=O)CN1CCN(c2cccc(C)c2)C(C)C1 (configuration not stated)	-21.5%	-15.2%	10.4µM*	-4.7%	11.7µM*
COc1cccc(N2C(=O)CC(c3c[nH]c4ccccc34)C2=O)c1 (configuration not stated)	1.9%	-12.7%	/	-20.1%	-2.2%
COc1ccc(Cl)cc1NC(=O)CN1CCN(S(=O)(=O)N2CCCCC2)CC1	-0.2%	-22.8%	?	0.3%	?
COCCn1c(C)cc(/C=C(\C#N)C(=O)OCC(=O)Nc2ccc(S(N)(=O)=O)cc2)c1C	1.1%	/	?	-6.2%	-29.7%
O=C(Nc1ccc(C(F)(F)F)cc1)C1CCN(S(=O)(=O)c2ccc(N3CCCC3=O)cc2)CC1	16.9%	0.1%	?	-8.4%	?
COC(=O)C1=C(N)Oc2cc(C)n(CCCn3ccnc3)c(=O)c2C1c1cccc(Cl)c1 (configuration not stated)	3.5%	-12.4%	/	-9.0%	5.86µM*
COc1ccc(C2NC(C(=O)O)Cc3c2[nH]c2ccccc32)cc1CN1CCN(c2ccc(F)cc2)CC1 (configuration not stated)	-0.4%	0.2%	?	-8.0%	10.4µM*
CC1(C)Cc2c(C#N)c(NC3CCCCC3)nc(-c3ccco3)c2CO1	-7.8%	-48.8%	9.28µM*	/	5.86µM*
CN(C(=O)c1ccc(NC(=O)Cc2ccc(NC(=O)C3CCCN(C(=O)CCc4ccccc4)C3)cc2)cc1)C1CC1 (configuration not stated)	2.2%	/	?	21.1%	13.1µM*
Cc1cc(C(=O)OCC(N)=O)c(C)n1-c1ccccc1	0.3%	/	2.08µM*	4.8%	?
CC1(C)COC(/C=C/c2cccc([N+](=O)[O-])c2)=N1	-5.7%	-61.3%	-31.1%	-16.0%	?
Cc1cccc(OCCSc2nnc(-c3ccoc3C)n2C)c1	3.8%	1.9%	11.7µM*	3.3%	-2.5%
CCc1ccc2c(c1)C(=O)CCC2	/	/	/	9.2%	/
Cc1cccc(N(Cc2ccccc2)C(=O)c2cc(S(=O)(=O)N3CCOCC3)ccc2Cl)c1	3.5%	/	?	0.3%	11.7µM*
CC1(C(=O)NS(=O)(=O)c2ccc(C#N)cc2)CCN1C(=O)Cc1ccccc1Cl (configuration not stated)	/	/	/	9.8%	/
COC(=O)C(NC(=O)c1ccccc1C)(Nc1ncc(S(=O)(=O)c2ccc([N+](=O)[O-])cc2)s1)C(F)(F)F (configuration not stated)	6.1%	10.0%	4.15µM*	-3.1%	11.7µM*
CCOc1ccc(-n2c(SCc3cc(=O)oc4cc(C)ccc34)nnc2-c2cccnc2)cc1	-5.0%	2.6%	?	7.8%	?

Screens deposited in PubChem by National Center for Advancing Translational Sciences (NCATS).
